Assay results taken from PMC7819943, “Rice protein-binding microarrays: a tool to detect cis-acting elements near promoter regions in rice”.
In all, about 35,000 sequences were measured (“fluorescence intensity (a.u.)”: median about 10,000, highest 2% from about 52,000 on). What follows is part of a selection rich in the highest values, with near analogues and random picks from the rest.

Biological target: T1, OsWOX13 (Oryza sativa, UniProt Q5QMM3 1-267)
T1 sequence: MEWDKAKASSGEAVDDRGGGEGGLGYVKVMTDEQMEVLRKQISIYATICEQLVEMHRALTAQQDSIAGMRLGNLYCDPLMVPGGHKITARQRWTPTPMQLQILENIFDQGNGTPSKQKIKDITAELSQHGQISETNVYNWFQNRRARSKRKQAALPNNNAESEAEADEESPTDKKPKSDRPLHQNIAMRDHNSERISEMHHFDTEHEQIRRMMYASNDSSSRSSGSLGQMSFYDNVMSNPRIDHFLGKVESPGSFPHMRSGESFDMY
Experiment: protein-binding microarray (RPBM); PBS, 2% BSA, 51.3 ng/ul salmon testes DNA, 50 uM zinc acetate, 200 nM TF, 25 C, 1 h; high values mean tight binding
Conditions: protein: recombinant; tags: N-terminal polyhistidine and DsRed monomer fusion (pET32a); label: CyDye5-dUTP incorporated in the synthesized complementary strand; 3' TTTTT single-stranded linker to array surface; dsDNA, one strand shown
Method in brief: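 Transcription factors, each fused N-terminally to a polyhistidine tag and DsRed, were expressed in E. coli BL21-CodonPlus and purified on Ni–NTA. A custom Agilent array was made double-stranded by primer extension with Cy5-dUTP and blocked with 2% BSA. It was incubated with 200 nM protein in PBS, 2% BSA, salmon testes DNA and 50 µM zinc acetate at 25 °C for 1 h, then washed. The binding signal is per-feature fluorescence intensity (arbitrary units) read on an Axon 4000B scanner.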

Sequence	binding signal
ATAATTAGATTAAAATAGATTTTACCCGTTGCAATGCACGCGGAGTCACCTAGTGCAG	56200 fluorescence intensity (a.u.)
GTATTAATCATGTTTTATCATCTAACAACAACGAAAATACCGGAGTCACCTAGTGCAG	7970 fluorescence intensity (a.u.)
GTTTTAATTGTTTTACTGATTTGCAAATGAGTCTGGGATGCGGAGTCACCTAGTGCAG	63500 fluorescence intensity (a.u.)
AGATAGATTAATATATGATAAATCACTAATATCAAATTTACGGAGTCACCTAGTGCAG	5780 fluorescence intensity (a.u.)
ATCCATGATTAACAGTTGATTACTGTAGCAAATCATGGATCGGAGTCACCTAGTGCAG	34400 fluorescence intensity (a.u.)
TTACCAAATTTCACTGTTAACAGCGGTGCGTGGGTATTGACGGAGTCACCTAGTGCAG	6390 fluorescence intensity (a.u.)
ATAATATATGATTAATTAAGTTTTAATTATTACAAACTTGCGGAGTCACCTAGTGCAG	37000 fluorescence intensity (a.u.)
GTCTTAATTGAATGCATCAATTATACTTTTGCAGGAGTTTCGGAGTCACCTAGTGCAG	64900 fluorescence intensity (a.u.)
GATTAATTAATTAATCTCAATGATGGTAAATACATTCCCACGGAGTCACCTAGTGCAG	63100 fluorescence intensity (a.u.)
TGTTGACAAAATTAGCTGTTGCAACGCATACAGACTTCAACGGAGTCACCTAGTGCAG	7410 fluorescence intensity (a.u.)
TTAATTAATAATATGTTAATGATTTTCTCATCTTACCTTACGGAGTCACCTAGTGCAG	13400 fluorescence intensity (a.u.)
GAATTAAATGATGTGTGAATAATGGATGGCTAGGATGCAACGGAGTCACCTAGTGCAG	9780 fluorescence intensity (a.u.)
AGCAATGCAACGATTATTAATTTAATTTGCACATGTATTGCGGAGTCACCTAGTGCAG	5900 fluorescence intensity (a.u.)
CGGGTTTGATTTGATTTGATTTTGATTTTGATTTGCTTCTCGGAGTCACCTAGTGCAG	53400 fluorescence intensity (a.u.)
TGGACATTGACAAAATCACAGATCCAGTAAGTACTAGTATCGGAGTCACCTAGTGCAG	3170 fluorescence intensity (a.u.)
TCCTTGCTAACAAATCAACCAATTTGTCCATTCCCTATGTCGGAGTCACCTAGTGCAG	3440 fluorescence intensity (a.u.)
ACAAAACAAATTACAGATTCCGCCTGCAAATTATGAGACACGGAGTCACCTAGTGCAG	6510 fluorescence intensity (a.u.)
TCATAATTGGATGGCATTGTACTGTGATTTGTTTGTGTTGCGGAGTCACCTAGTGCAG	49200 fluorescence intensity (a.u.)
AACACATTGGATTGATTGATCTGTCGCGGAACAGATTGACCGGAGTCACCTAGTGCAG	52300 fluorescence intensity (a.u.)

Sequence	binding signal
CGTAATTGTTTAGTTGCAAAAGGATAAGCACCAAACCAAACGGAGTCACCTAGTGCAG	12400 fluorescence intensity (a.u.)
ATTAGCAATTAATTAATTATTAATTGGATAATTAATCACTCGGAGTCACCTAGTGCAG	64800 fluorescence intensity (a.u.)
AATAATTAAATTTGATATAATAAATTAATATGTGATATGTCGGAGTCACCTAGTGCAG	35700 fluorescence intensity (a.u.)
ATAACTATTTAATTGACATGCAATAAATATAAATGGGTAGCGGAGTCACCTAGTGCAG	52600 fluorescence intensity (a.u.)
GTAACGGGATGATTGAAGCTACAACGAGAATGGCAACGTCCGGAGTCACCTAGTGCAG	22200 fluorescence intensity (a.u.)
AAACAGTTTTCCCCAAAATTGATTGTAAATATACATATACCGGAGTCACCTAGTGCAG	14900 fluorescence intensity (a.u.)
AGAGGGTGGGGACATGGGGATTGATTTCACCTGTAGGATTCGGAGTCACCTAGTGCAG	3430 fluorescence intensity (a.u.)
TTAAAATTTATATGTTAAATTATAGTGGTTTAAAATTTCACGGAGTCACCTAGTGCAG	8530 fluorescence intensity (a.u.)
CAATTAATTGCTTATCCGTGGCCTTGATCAATTACTGTGCCGGAGTCACCTAGTGCAG	56600 fluorescence intensity (a.u.)
TATAACTAATTATTTAATCGTTAATAAGCTGTTCCGCTAACGGAGTCACCTAGTGCAG	25600 fluorescence intensity (a.u.)
GGGGACATAAATCCTGATGATTTCCTCAACTTTGATCTTGCGGAGTCACCTAGTGCAG	3630 fluorescence intensity (a.u.)
TCCAGGTGATGGTAATGATATTGACATGCCCTCATCTAGTCGGAGTCACCTAGTGCAG	3770 fluorescence intensity (a.u.)
CAACACATGATTGCCGGGCTTTCTTCCCTCTCGTCCTGAGCGGAGTCACCTAGTGCAG	32000 fluorescence intensity (a.u.)
ATAATGGATTGCTTGTTCCAGCACTGAATGTGCTGCCAAGCGGAGTCACCTAGTGCAG	6550 fluorescence intensity (a.u.)
CTAATCAAAATGTAATTAACTCATTTATATATTACGGAAACGGAGTCACCTAGTGCAG	21800 fluorescence intensity (a.u.)
GTACAATTTTCATAATTTGCATAAATCGAAAAGAAAAGTGCGGAGTCACCTAGTGCAG	12400 fluorescence intensity (a.u.)
TTTTAAATTTAAAATAATTAAAACTCAATTAATAATTTGTCGGAGTCACCTAGTGCAG	31300 fluorescence intensity (a.u.)
AAAATTGACTAGAGTGCTCTCACAAAATAAACTAGAGAGACGGAGTCACCTAGTGCAG	7000 fluorescence intensity (a.u.)
AATTCTAATATATTTGATTGTTTCAAAATAAAGTCTTTGCCGGAGTCACCTAGTGCAG	14700 fluorescence intensity (a.u.)

Sequence	binding signal
CATGACATACAATTTATCAGATCCAATTTTAGGATTATTCCGGAGTCACCTAGTGCAG	10900 fluorescence intensity (a.u.)
TTATATAGTTACCAAAATTTGACAGCAAACTAAATGTAGCCGGAGTCACCTAGTGCAG	3680 fluorescence intensity (a.u.)
TCATGCAGTAATTAATCAGTGACAGTGAACCTTGTTAGTACGGAGTCACCTAGTGCAG	17400 fluorescence intensity (a.u.)
TAAACCAATTACAATGATTATTTTCAACCGACCACCGATTCGGAGTCACCTAGTGCAG	23300 fluorescence intensity (a.u.)
CCTAATTGACAAATGATTTCACCACGTCCCTTTCCATTTTCGGAGTCACCTAGTGCAG	34200 fluorescence intensity (a.u.)
GGAACAGGTACCATAATTGTTAATAACCTAATACTGGGCCCGGAGTCACCTAGTGCAG	5270 fluorescence intensity (a.u.)
CTCCTTAATTTACTTATTTGTCTTTAATTGGTTCTCGCACCGGAGTCACCTAGTGCAG	33700 fluorescence intensity (a.u.)
TAATCTGTGATGATGGATTCTCGTTAAGCATATGTTCTTTCGGAGTCACCTAGTGCAG	5830 fluorescence intensity (a.u.)
AATCCTAATTATAAGATTTAAGACCTTTCTCTTCACTTCACGGAGTCACCTAGTGCAG	9800 fluorescence intensity (a.u.)
CCAATCACATTCACTTTTACAGTTTAGCCCCACCCTCTCCCGGAGTCACCTAGTGCAG	4980 fluorescence intensity (a.u.)
CACATGATTGATATCTCGTCACTGCTCGTAACTTCAGCCTCGGAGTCACCTAGTGCAG	62100 fluorescence intensity (a.u.)
TGTCAGATTGGATGGATTGTGCTACTGTACATGCATAGTGCGGAGTCACCTAGTGCAG	37000 fluorescence intensity (a.u.)
AATTTACGATTGATTATTCATTCAGTGAGGCGCATGCGGTCGGAGTCACCTAGTGCAG	32700 fluorescence intensity (a.u.)
CCTAATTGCGTCATGATTTGACAATGTAGTGCTACAGTAACGGAGTCACCTAGTGCAG	50800 fluorescence intensity (a.u.)
TCCCATTGATTTGATCCAGCTAATTAATTAATTCGATCCACGGAGTCACCTAGTGCAG	49900 fluorescence intensity (a.u.)
GCAAATTAATTAACTAATTAATTAAACACCCAACTAATCTCGGAGTCACCTAGTGCAG	63700 fluorescence intensity (a.u.)
ATCTATAATTAGATTGATATGATTATCTTGTGTACAACAACGGAGTCACCTAGTGCAG	37800 fluorescence intensity (a.u.)
ACTCCTGACTTGATTGGCAGTGAGTTGCTCATCTGCCTAGCGGAGTCACCTAGTGCAG	40300 fluorescence intensity (a.u.)
GGCCGATTGATTGGGTCCGAGTAATCTCGGAAATGTGGGGCGGAGTCACCTAGTGCAG	53600 fluorescence intensity (a.u.)
